# Shiga toxin inh – A qHTS for Small Molecule Inhibitors of Shiga Toxin; Vero cells, Shiga toxin protein synthesis inhibition reporter; inhibition, % at 38.7 µM; actives 9.2% (n = 290,000); AID 2315, 2010; in the data active = inhibition mostly above about 28%, no sharp cut-off; inactive = mostly below about 43%; also: 0% is about no effect
# Pf growth 48h – Primary qHTS for delayed death inhibitors of the malarial parasite plastid, 48 hour incubation; P. falciparum luciferase growth in erythrocytes, 48 h; actives 5.9% (n = 310,000); Potency, µM (doses to about 28.7 µM), inactives show at the highest dose activity change, negative = inhibition, most hits filed as inhibitors; also: potency is read from the fitted curve at half-maximal effect; % is scaled to controls: 0 for no effect and ±100 for the full control effect
#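 Compounds are pin-transferred into medium, infected erythrocytes (2% hematocrit, 0.1% parasitemia final) are added, and plates sit one parasite generation at 37 C in 5% CO2. Detection reagent is then added and luminescence measured.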
# Pf growth 96h – Primary qHTS for delayed death inhibitors of the malarial parasite plastid, 96 hour incubation; actives 6.9% (n = 320,000); P. falciparum luciferase reporter growth, 96 h; Potency, µM (highest dose often 28.7 µM), for the others: at the highest dose activity change, negative = inhibition, hits mostly inhibitors; also: potency is read from the fitted curve at half-maximal effect; % is scaled to controls: 0 for no effect and ±100 for the full control effect
#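 Luminescence readout: decreased luciferase signal marks inhibited growth of reporter-expressing P. falciparum in infected red cells (2% hematocrit, 0.05% parasitemia final), exposed to compound two generations (96 h, 37 C, 5% CO2).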
# HCMV antiviral – qHTS Assay for inhibitors of the human cytomegalovirus (HCMV); actives 4.5% (n = 410,000); activity change, negative = inhibition, % at 57.5 µM; HFF cells, HCMV-luciferase reporter, 72 h; stronger effect = lower value; in the data active = activity change below about -60%; inconclusive = no clear call, values can overlap the other calls; inactive = above about -39%; also: % is scaled to controls: 0 for no effect and ±100 for the full control effect
#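 Human foreskin fibroblasts infected with luciferase-reporter HCMV at MOI 1 PFU/cell, compounds at two doses. Luciferase measured 72 h post infection; normalized to buffer-only basal and Salinomycin (10uM) controls.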
# Cycloheximide cs – Cycloheximide Counterscreen for Small Molecule Inhibitors of Shiga Toxin; cell reporter, cycloheximide protein synthesis inhibition counterscreen; max response, %; actives 12% (n = 300,000); AID 2314, 2010; in the data active = max response mostly above about 13%, no sharp cut-off; inactive = mostly below about 14%; also: read at 38.3 µM for the half of the compounds with a filed dose; 0% is about no effect
# * marks the source's active call; other numbers are inactive results; i = inactive; u = inconclusive; x = no result shown; [ ] = dose if it differs, or a comment. This is a sample that favours compounds with a hit; in the whole collection about 20% have one here. Unless noted, calls follow the shape of the dose curve; as a rule, active = well fitted inhibition curve with a large enough effect; inconclusive = small, poorly fitted or top-dose-only effect, or another doubt; inactive = no such curve, though single readings can be large or run the other way.
SMILES,Shiga toxin inh,Pf growth 48h,Pf growth 96h,HCMV antiviral,Cycloheximide cs
COc1ccc(NC(=O)Nc2cccc(C(F)(F)F)c2)cn1,30.5,13.1µM*,u,-62.7*,6.4
CCN(CC)S(=O)(=O)c1ccc(NC(=O)c2ccc(N(C)S(C)(=O)=O)cc2)cc1,-2.6,16.5µM*,8.28µM*,-66.5*,-2.8
Cc1ccc(-c2nc(CN(C)Cc3ccc4nccnc4c3)c(C)o2)s1,-15.0,12.1%,-11.1%,-13.9,0.8
NC(=S)N/N=C/c1cc([N+](=O)[O-])ccc1OCCOc1ccccc1,-13.0,x,-24.9%,57.8,-2.3
CCCn1nnc(NC(=O)/C=C/c2cc(Br)ccc2OC)n1,-3.4,9.7%,2.5%,u,-2.6
CC(C)(C)c1ccc(OCCON2C(=O)CCC2=O)c(Cl)c1,63.5*,x,-21.0%,-14.0,38.8*
COc1ccccc1C=NN=Cc1ccccc1O,x,x,x,84.5,x
COc1ccc(Cl)cc1NC(=S)NNC(=O)c1cccnc1,-8.0,u,u,8.6,-1.4
CN1C(C(=O)c2ccccc2)=C(N)c2ccccc2S1(=O)=O,-3.2,16.0%,31.2%,64.7,-2.6
O=C(Cc1cccs1)NCCN1CCOCC1,-3.4,-8.1%,4.15µM*,-6.9,-1.3
COc1cc(OC)cc(C(=O)Nc2ccc(S(=O)(=O)Nc3onc(C)c3C)cc2)c1,x,x,x,4.8,x
CC1(C)Oc2ccc(C(=O)Nc3ccccc3F)cc2N(CC(=O)N2CCOCC2)C1=O,48.3,21.7%,u,-28.7,12.4*
Cc1nc(N)nc(Nc2ccc(Cl)cc2)c1Br,43.3*,34.2%,u,51.5,34.4*
O=C(CC1SC(N2CCCCC2)=NC1=O)Nc1cccc(C(=O)N2CCCC(C(F)(F)F)C2)c1 (centres undefined),x,x,x,0.0,x
S=C(Nc1ccccc1Cl)N(CCCN1CCOCC1)Cc1ccccn1,-7.7,-21.2%,-28.4%,-9.4,-3.1
CC(C)(C)OC(=O)NCCCCCNC(=O)c1nc[nH]c1C(=O)N1CCN(C(=O)OC(C)(C)C)CC1,x,u,u,2.8,x
CC(=O)c1cn(C)c(=O)c2ccccc12,16.7,12.1%,6.3%,52.9,6.7
O=C(O)c1cc(-c2ccc(Cl)s2)nc2ccccc12,54.3*,3.5%,26.6%,-2.2,13.8
COc1ccc(-c2noc(C3CCCN(C(=O)c4ccccc4OC)C3)n2)cc1 (centres undefined),13.5,-13.3%,u,-83.9*,15.1
CCOc1ccccc1CN1CCNC(=O)C1CC(=O)N(C)CCc1cnn(C)c1 (centres undefined),-1.5,0.5%,33.0%,-29.9,-7.0
CS(=O)(=O)N1CCC(C(=O)N2CCN(c3ccc(F)cc3)CC2)CC1,33.1,-9.4%,18.3%,-15.7,-1.2
COc1ccccc1C(=O)Nc1ccccc1SC(=O)c1ccccc1OC,72.4*,-26.3%[0.00184 µM],0.0%,u,25.6*
Cc1ccc(NC(=O)c2sc3ccccc3c2Cl)nc1,65.4*,79.3%,129.2%,15.5,42.9*
CCCCCc1nc2c(C#N)c(-c3ccc(Cl)cc3)ccn2n1,-3.8,u,u,-21.3,10.4
CN(C)C(CNS(=O)(=O)c1cc([N+](=O)[O-])ccc1Cl)c1ccco1 (centres undefined),x,x,x,-26.9,x
SMILES,Shiga toxin inh,Pf growth 48h,Pf growth 96h,HCMV antiviral,Cycloheximide cs
CNc1nc2ccccc2n1CC(=O)c1ccccc1,20.0,83.0%,-107.2%,23.0,21.7*
Cc1ccc(OCc2ccc(-c3nc(C#N)c(NCc4ccccc4Cl)o3)o2)cc1,x,x,x,-1.3,x
CC1CN(Cc2cc(=O)n3ccsc3n2)CC(C)O1 (centres undefined),-14.1,18.4%,11.7µM*,54.6,-2.8
Cc1ccc(C(=O)n2c(-c3ccccc3)cnc2SCC(=O)Nc2ccccc2)cc1,-2.9,71.3%,252.6%,-74.3*,15.1*
Cc1ccnc(NC(=O)c2ccc3c(c2)OCO3)c1,66.4*,261.3%,-7.1%,9.8,25.3*
O=C1CC(c2ccc(Br)cc2)c2c(ccc3ccccc23)N1 (centres undefined),x,x,x,8.7,x
COCCNC(=O)c1csc(Nc2cccc3ccccc23)n1,6.1,u,u,34.5,6.1
O=C(N=C1SCC(=O)N1c1ccccc1Cl)c1ccccc1,73.2*,150.3%,u,4.4,35.2*
Cc1ccc(NC(=O)C2CCN(S(=O)(=O)c3cccc4nonc34)CC2)c(Cl)c1,x,x,x,-3.0,x
CS(=O)(=O)c1ccc(Cl)c(NC(=O)C2CCCN(C(=O)c3ccc(Cl)cc3)C2)c1 (centres undefined),x,u,-28.0%,-5.5,x
COc1cc(C(=O)NCC(c2cccs2)N2CCc3ccccc32)cc(OC)c1OC (centres undefined),x,u,56.5%,-0.3,x
O=C(Nc1nccs1)c1ccc(Cl)c([N+](=O)[O-])c1,42.9,8.9%,-4.1%,26.3,42.8*
O=C(OCC(=O)N1CCCC1)c1c2c(nc3ccccc13)CCCCC2,5.8,-6.4%,u,-24.1,2.7
O=C(Nc1cccc(F)c1)c1c(F)c(F)c(F)c(F)c1F,-11.3,13.1µM*,x,-4.4,4.3
Cc1ccc(-c2[nH]c(-c3ccc(Cl)cc3)nc2SCC(=O)NCC2CCCO2)cc1 (centres undefined),-4.7,u,9.28µM*,30.9,-2.3
COc1cc(NC(=O)C2CCCN(S(=O)(=O)c3ccc4c(c3)oc(=O)n4C)C2)c(C(=O)O)cc1OC (centres undefined),x,x,x,-7.9,x
O=C(/C=C/c1ccccc1)NC(=S)Nc1ccccc1,x,17.8%,2.6%,-9.5,25.2*
Cc1ccc(Cc2nc3ccccc3nc2SCC(=O)N2CCC(C)CC2)cc1,x,x,x,8.9,x
Cc1csc(NC(=O)c2ccccc2O)n1,89.2*,108.3%,89.0%,58.9,56.4*
CC(Oc1ccc(F)cc1)C(=O)Nc1nc(-c2ccc(F)cc2)ns1 (centres undefined),x,x,x,-94.3*,x
Cc1ccc(CS(=O)(=O)CCC(=O)NCc2ccccc2Cl)cc1,-1.8,0.0%,10.1%,0.0,1.9
CCn1c(CNC(=O)c2ccco2)nnc1SCC(=O)c1ccc(OC)cc1,13.0,50.5%,u,52.4,-2.2
N/C(=N\OC(=O)CC1CCCCC1)c1cccc([N+](=O)[O-])c1,82.8*,4.1%,0.0%,0.0,35.1*
CC(=O)Nc1cccc(C(=O)N(Cc2ccccc2)Cc2ccccc2)c1,-6.1,2.1%,-20.7%,14.4,-2.1
Cc1ccc(C(=O)NC2CCCCC2)cc1S(=O)(=O)N1CCCC1,40.3*,-13.7%,u,4.8,35.4*
CC(C#N)Sc1ccc(S(=O)(=O)N(C)C2CCCCC2)cn1 (centres undefined),x,1.1%,-9.9%,-61.6*,x
COc1ccc(O)c(/C=N/NC(=O)c2ccc(OCc3cccc(Br)c3)cc2)c1,6.9,1.65µM*,11.1%,-97.3*,6.3
Cc1ccc(CSCCC(=O)NCCC2=CCCCC2)cc1,21.1,38.9%,14.2%,4.2,23.2*

# Compound activity as filed in PubChem BioAssay.
